Compound activity: PubChem BioAssay, National Center for Advancing Translational Sciences (NCATS)
This is a sample that favours compounds with a hit; in the whole collection about 6.9% have one here.
BAZ2B block – qHTS Assay for Inhibitors of BAZ2B. Bromodomain adjacent to zinc finger domain protein 2B (Homo sapiens), Q9UIF8. AlphaScreen BAZ2B-H3K14Ac peptide displacement. Potency, µM (top dose mostly 114 µM), for inactives: at the highest dose activity change, negative = inhibition, usual class: inhibitors. 4.4% of 360,000 active. AID 504333, 2011; also: potency is read from the fitted curve at half-maximal effect; % is scaled to controls: 0 for no effect and ±100 for the full control effect; nearly all actives have a fitted effect of over 60% in size
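In this displacement format the biotinylated H3(5-23) peptide acetylated at Lys14 serves as ligand at 50 nM, with BAZ2B at 50 nM in PBS pH 7.4 containing 0.01% Tween-20. Donor and acceptor beads are 10 ug/mL final.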
JMJD2A Tudor – qHTS Assay for Inhibitors of JMJD2A-Tudor Domain. Lysine-specific demethylase 4A (Homo sapiens), O75164. AlphaScreen JMJD2A-Tudor / H3K4me3 peptide binding. Potency, µM (titrated, usually from 114 µM), inactives show at the highest dose activity change, negative = inhibition, hits mostly inhibitors. 4.4% of 390,000 active; also: potency is read from the fitted curve at half-maximal effect; % is scaled to controls: 0 for no effect and ±100 for the full control effect; nearly all actives have a fitted effect of over 50% in size
HP1b binding inh – HTS for Inhibitors of HP1-beta Chromodomain Interactions with Methylated Histone Tails; Chromobox protein homolog 1 (Homo sapiens), P83916; AlphaScreen HP1-beta / biotin-H3K9me3 peptide binding; Potency, µM (top dose mostly 114 µM), for inactives: at the highest dose activity change, negative = inhibition, actives largely listed as inhibitors; 0.56% of 390,000 active; also: potency is read from the fitted curve at half-maximal effect; nearly all actives have a fitted effect of over 70% in size
Target sequence (P83916 whole entry, looked up): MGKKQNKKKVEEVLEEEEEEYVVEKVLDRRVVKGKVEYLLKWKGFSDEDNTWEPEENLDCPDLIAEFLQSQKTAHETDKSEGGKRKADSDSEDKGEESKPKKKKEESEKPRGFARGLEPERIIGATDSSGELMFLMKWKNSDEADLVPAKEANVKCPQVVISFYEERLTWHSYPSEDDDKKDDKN
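HP1-beta protein (50 nM final) preincubated 30 min at room temperature with biotinylated H3(1-18)K9me3 peptide (50 nM) in PBS pH 7.4, 0.01% Tween-20, then compound added for 30 min. AlphaScreen streptavidin donor/nickel chelate acceptor beads (10 ug/mL final), 30 min dark, luminescence read.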
PLK1 PBD block – qHTS for Inhibitors of PLK1-PDB (polo-like kinase 1 - polo-box domain): Primary Screen; Potency, µM, for inactives: max response, negative = inhibition, hits mostly inhibitors; AID 720504, 2013; 2.8% of 360,000 active; Plk1 PBD binding of FITC phosphopeptide, fluorescence polarization; also: potency is read from the fitted curve at half-maximal effect; series mostly up to about 57 µM; % is scaled to controls: 0 for no effect and ±100 for the full control effect; nearly all actives have a fitted effect of over 65% in size
VDR inhibitor – Inhibitors of the vitamin D receptor (VDR): qHTS. VDR-SRC2-3 peptide fluorescence polarization, 2 h. AID 504847, 2011. Vitamin D3 receptor (Homo sapiens), P11473. Potency, µM, for the others: max response, negative = inhibition, most hits filed as inhibitors. 0.93% of 400,000 active; also: potency is read from the fitted curve at half-maximal effect; % is scaled to controls: 0 for no effect and ±100 for the full control effect
Target sequence (P11473 whole entry, looked up): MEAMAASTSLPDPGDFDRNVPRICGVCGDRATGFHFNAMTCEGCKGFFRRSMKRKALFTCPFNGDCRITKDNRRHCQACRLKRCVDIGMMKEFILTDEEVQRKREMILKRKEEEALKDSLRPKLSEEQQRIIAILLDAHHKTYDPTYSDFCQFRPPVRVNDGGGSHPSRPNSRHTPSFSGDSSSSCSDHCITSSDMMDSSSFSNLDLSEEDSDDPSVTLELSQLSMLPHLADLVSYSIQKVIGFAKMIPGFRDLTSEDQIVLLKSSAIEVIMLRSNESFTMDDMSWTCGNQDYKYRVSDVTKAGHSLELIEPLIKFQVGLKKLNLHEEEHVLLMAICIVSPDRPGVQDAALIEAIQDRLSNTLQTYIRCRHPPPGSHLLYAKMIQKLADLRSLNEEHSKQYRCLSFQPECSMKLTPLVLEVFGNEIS
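Inhibition of the VDR/SRC2-3 peptide interaction is quantified by fluorescence polarization. Compounds (23 nl, pintool) incubate with the reagents for 2 hours at ambient room temperature.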
L3MBTL1 inh – qHTS Assay for the Inhibitors of L3MBTL1. Lethal(3)malignant brain tumor-like protein 1 (Homo sapiens), Q9Y468. AlphaScreen L3MBTL1–H3K9me1 peptide binding. Potency, µM (top dose mostly 57.1 µM), for the others: at the highest dose activity, negative = inhibition, most hits filed as inhibitors. 0.66% of 230,000 active; also: potency is read from the fitted curve at half-maximal effect; % is scaled to controls: 0 for no effect and ±100 for the full control effect; nearly all actives have a fitted effect of over 60% in size
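Read-out is AlphaScreen signal from streptavidin donor and nickel chelate acceptor beads (10 ug/mL final each) bridging L3MBTL1 (50 nM) and biotinylated K9-monomethylated H3(1-15) peptide (75 nM), after 30 min compound exposure at room temperature.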
ME-1 growth – qHTS Assay for Compounds Blocking the Interaction Between CBF-beta and RUNX1 for the Treatment of Acute Myeloid Leukemia: ME-1 cellular proliferation | shares compounds with BAZ2B block | ME-1 cell proliferation, ATP luminescence, 48 h | Potency, µM (doses to about 56.1 µM), without a hit: top-dose activity change, negative = inhibition, hits mostly inhibitors | 20% of 140 active
G9a inh – qHTS Assay for Inhibitors of Histone Lysine Methyltransferase G9a: Hit Confirmation; 89% of 370 active; G9a H3K9 monomethylation, AlphaScreen, 2 h; Potency, µM, actives largely listed as inhibitors; shares compounds with JMJD2A Tudor; also: potency is read from the fitted curve at half-maximal effect; nearly all actives have a fitted effect of over 65% in size
RGS4 confirm – qHTS for Inhibitors of Regulator of G Protein Signaling(RGS) 4: Hit Validation. shares compounds with JMJD2A Tudor. RGS4 GAP activity, Transcreener GDP fluorescence polarization. Potency, µM, usual class: inhibitors. 80% of 25 active
USP1-UAF1 confirm – Inhibitors of USP1/UAF1: Hit Validation in Primary Assay | Potency, µM (doses to about 114 µM), for the others: at the highest dose activity change, negative = inhibition, actives largely listed as inhibitors | 50% of 50 active | Ub-Rhodamine cleavage, fluorescence kinetic read | shares compounds with VDR inhibitor
Starred values were filed as active, the others as inactive; ? = inconclusive; . = not tested or not shown; [ ] = remark or other dose. Calls follow the shape of the dose curve; as a rule, active = well fitted curve in the direction sought with a large enough effect; inconclusive = small, poorly fitted or top-dose-only effect, or another doubt; inactive = no such curve, though single readings can be large; an effect the other way counts as inactive or inconclusive.

SMILES | BAZ2B block | JMJD2A Tudor | HP1b binding inh | PLK1 PBD block | VDR inhibitor | L3MBTL1 inh | G9a inh | others
O=C(CSc1nnc2c(n1)[nH]c1ccccc12)Nc1ccc2c(c1)OCO2 | -33.2% | -18.5% | -1.4% | 26.7µM* | -7.7% | . | 1.59*
CSc1nnc(C2CCCN2)n1C (stereo not drawn) | 17.8µM* | ? | 27.5% | -6.1% | -1.1% | ? | 4.48*
Cc1nn(-c2ccccc2)c2ncc(C(=O)c3cc(Cl)ccc3O)cc12 | ? | ? | -7.1% | -4.6% | -23.0% | -0.8% | 11.2*
Clc1cccc(Cl)c1CNc1ccc(N2CCCC2)cc1 | 20µM* | 17.8µM* | 17.8µM* | ? | ? | ? | 3.99* | RGS4 confirm=9.47*
CCOc1ccc(C(=O)c2cnc3ccccc3c2N2CCN(CC)CC2)cc1 | -25.7% | -31.7% | 38.1% | -4.6% | 0.8% | . | ?
O=C(CSc1nc2ccccc2s1)Nc1ccc(Cl)c(C(=O)O)c1 | -37.7% | 50.1µM* | ? | 8.44µM* | 1.7% | 0.4% | 2.83*
O=C(CCc1ccc(S(=O)(=O)NC2CCCCC2)cc1)NCc1cccnc1 | -12.7% | -8.5% | 2.7% | -5.6% | -1.8% | 2.6% | .
COc1ccc(C(=O)COC(=O)CN2CC(=O)Oc3ccccc32)cc1Br | 25.1µM* | 35.5µM* | -6.5% | ? | -22.4% | . | 25.1*
Cc1cc(=O)cc2oc3cc(N)c(-c4c(C)cc(O)cc4O)c(C)c3nc1-2 | . | . | . | . | ? | . | . | ME-1 growth=-12.9%;USP1-UAF1 confirm=46.9µM*
Cc1nn2c(C)c(C(=O)NCc3ccco3)cnc2c1-c1ccccc1 | -29.5% | -17.0% | 56.3% | . | 3.9% | . | .
O=C(CN(Cc1ccco1)C(=O)Cn1nnc(-c2ccc(F)cc2)n1)NC1CCCC1 | -7.5% | -9.0% | 13.7% | -3.5% | -6.1% | -1.0% | .
CCCN1C(=O)C(=O)c2cc(C)ccc21 | . | -8.6% | 29.9% | -15.6% | -8.4% | -2.6% | .
CCOC(=O)N1CCc2c(sc(NCc3cccs3)c2C(=O)Nc2ccc(OC)cc2OC)C1 | ? | 3.16µM* | -18.6% | . | ? | . | 3.63*
COc1cc(CNc2ccc(N3CCCC3)cc2)ccc1OCc1ccccc1 | 12.6µM* | 35.5µM* | ? | -18.0% | 35.5µM* | ? | 2.52*
Brc1cc2ccccc2[n+](Cc2ccccc2)c1 | -1.3% | -15.2% | 37.1% | -0.6% | -8.2% | 0.0% | .
COc1ccc(N2CCN(Cc3nc(N)nc(Nc4ccc(C)c(Cl)c4)n3)CC2)cc1 | 25.1µM* | 35.5µM* | -48.4% | -1.9% | 12.7% | . | 7.08*
CC(C(=O)NC(=O)NC1CCCCC1)N1CCN(c2ccc(O)cc2)CC1 (stereo not drawn) | ? | 22.4µM* | 79.4µM* | -10.6% | -3.5% | -4.1% | 0.564*
CCOc1cc(C(=O)N/N=C/c2cn(-c3ccccc3)nc2-c2cc3ccccc3o2)cc(OCC)c1OCC | . | -6.3% | 26.5% | -2.7% | -8.4% | . | .
O=c1c(-c2cccc(Cl)c2)nc2cncnc2n1Cc1ccccc1Cl | . | . | . | . | -19.0% | . | .
Cc1ccc(-n2nc3c(c2NC(=O)c2ccc(S(=O)(=O)N4CCOCC4)cc2)CSC3)c(C)c1 | -28.2% | -19.0% | 1.2% | -1.3% | 1.5% | -7.4% | .
CCC(=O)N1CCc2cc(Br)cc(S(=O)(=O)CCC(=O)Nc3cccc(Cl)c3)c21 | -30.5% | -23.5% | 13.5% | . | -21.9% | . | .
COC(=O)Cn1c(C)nc2ccccc21 | 9.2% | -11.2% | 11.0% | -2.3% | 2.9% | . | .
CCc1ccc2oc(-c3cc(N)ccc3O)nc2c1 | -4.7% | -35.2% | 3.8% | -11.5% | 14.3% | -5.4% | ?
COC(=O)[C@@]1(C(C)C)N=C(c2cc(OC)c(OC)c(OC)c2)[C@]2(O1)C(=O)N(C)c1ccccc12 | . | . | . | -11.7% | . | . | .
CCN(CC)c1ccc(NC(=O)Nc2cccc(C(C)=O)c2)cc1 | 31.6µM* | 35.5µM* | -69.1% | -10.1% | 1.2% | . | 3.17*
SMILES | BAZ2B block | JMJD2A Tudor | HP1b binding inh | PLK1 PBD block | VDR inhibitor | L3MBTL1 inh | G9a inh | others
CCOC(=O)CCSCC(=O)Nc1nnc(C)s1 | -6.7% | -6.3% | 34.3% | -16.6% | 1.2% | 10.4% | .
CCCN(CCC)S(=O)(=O)c1ccc(Cl)c([N+](=O)[O-])c1 | ? | -18.0%[11.4 µM] | 3.7% | -11.5% | 9.4% | -18.9% | .
C[C@H](NC(c1cccc2nc(O)c(O)nc12)P(=O)(O)O)c1ccc(Br)cc1 (stereo partly drawn) | . | . | . | . | 18.4% | . | .
CCOC(=O)N1CCc2c(sc(NCc3cccs3)c2C(=O)Nc2cc(OC)ccc2OC)C1 | -38.0% | 3.16µM* | ? | . | -27.1% | . | 1.15*
COc1ccc(-c2cnc(C)o2)cc1S(=O)(=O)Nc1ccc(F)cc1F | ? | -16.6% | 41.3% | . | 2.9% | . | .
O=S(=O)(c1ccccc1)N1CCC2(CCCN(Cc3ccccc3)C2)CC1 | . | . | . | . | 9.8% | . | .
CCOC(=O)c1c(NC(=O)c2ccoc2C)sc(C(=O)N(C)C)c1C | 8.2% | ? | -7.6% | ? | -1.7% | . | .
Cc1nc(-n2nc(C)c(Cc3ccc(Cl)cc3)c2C)sc1C(=O)N1CCC(C)CC1 | -3.4% | -10.3% | 30.5% | . | 2.6% | . | .
O=C(NCCN1CCOCC1)NC1(C(F)(F)F)Oc2ccccc2O1 | 9.3% | -2.1% | 47.0% | -1.2% | 6.3% | 10.6% | ?
